In all, about 5,500 compounds went through this assay and about 2,000 (36%) were called active. Not shown: some 18% with an inconclusive outcome. No stated cut-off is given here; in the data, active means normalized growth mostly below about 0.91 (no sharp cut-off); inconclusive means no clear call, values can overlap the other calls; inactive means mostly above about 0.92. The list shows a part of the results.
Assay: chemical genetic growth profiling, strain panel (AID 1159580);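 further: tested at 20 µM; growth read once vehicle control cultures reached saturation at 30 °C; 1 = growth at the plate median or of vehicle wells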
Conditions: S. cerevisiae deletion strains, growth OD

Measured: normalized growth

Cc1cc(=O)oc2cc(O)cc(O)c12
inactive: locus YAL021C, strain ccr4, stronger effect = lower value 0.968 | locus YAL026C, strain drs2, stronger effect = lower value 0.96 | locus YAL030W, strain snc1, stronger effect = lower value 0.952 | locus YBL061C, strain skt5, stronger effect = lower value 0.958 | locus YBR009C, strain hhf1, stronger effect = lower value 0.949 | locus YBR023C, strain chs3, stronger effect = lower value 0.949 | locus YBR171W, strain sec66, stronger effect = lower value 0.965 | locus YBR231C, strain swc5, stronger effect = lower value 0.975 | locus YBR279W, strain paf1, stronger effect = lower value 0.969 | locus YCL011C, strain gbp2, stronger effect = lower value 0.95 | locus YCL016C, strain dcc1, stronger effect = lower value 0.966 | locus YCL061C, strain MRC1, stronger effect = lower value 0.983 | locus YCL069W, strain vba3, stronger effect = lower value 0.965 | locus YCR088W, strain abp1, stronger effect = lower value 0.958 | locus YDL005C, strain med2, stronger effect = lower value 0.961 | locus YDL040C, strain nat1, stronger effect = lower value 0.958 | locus YDR001C, strain nth1, stronger effect = lower value 0.957 | locus YDR069C, strain doa4, stronger effect = lower value 0.941 | locus YDR137W, strain rgp1, stronger effect = lower value 0.962 | locus YDR159W, strain sac3, stronger effect = lower value 0.932 | locus YDR195W, strain ref2 0.925 | locus YDR297W, strain sur2, stronger effect = lower value 0.96 | locus YDR334W, strain swr1, stronger effect = lower value 0.948 | locus YDR335W, strain msn5, stronger effect = lower value 0.978 | locus YDR392W, strain spt3, stronger effect = lower value 0.938 | locus YEL003W, strain gim4, stronger effect = lower value 0.978 | locus YEL037C, strain rad23, stronger effect = lower value 0.929 | locus YEL061C, strain CIN8 (second series), stronger effect = lower value 0.951 | locus YER015W, strain faa2, stronger effect = lower value 0.998 | locus YER016W, strain bim1, stronger effect = lower value 0.965 | locus YER111C, strain swi4, stronger effect = lower value 0.949 | locus YER155C, strain BEM2 (second series), stronger effect = lower value 0.932 | locus YFR010W, strain ubp6, stronger effect = lower value 0.943 | locus YGL167C, strain pmr1, stronger effect = lower value 0.943 | locus YGL173C, strain kem1, stronger effect = lower value 0.97 | locus YGL227W, strain vid30, stronger effect = lower value 0.95 | locus YGL240W, strain doc1, stronger effect = lower value 0.971 | locus YGL253W, strain hxk2, stronger effect = lower value 0.995 | locus YHR013C, strain ard1, stronger effect = lower value 0.948 | locus YHR027C, strain rpn1, stronger effect = lower value 0.964 | locus YHR142W, strain chs7, stronger effect = lower value 0.94 | locus YJL092W, strain hpr5, stronger effect = lower value 0.969 | locus YJL095W, strain BCK1 (second series), stronger effect = lower value 0.974 | locus YJL115W, strain asf1, stronger effect = lower value 0.958 | locus YJL129C, strain trk1, stronger effect = lower value 0.946 | locus YJL154C, strain vps35, stronger effect = lower value 0.971 | locus YJL164C, strain tpk1, stronger effect = lower value 0.978 | locus YJL166W, strain qcr8, stronger effect = lower value 0.983 | locus YJL187C, strain SWE1, stronger effect = lower value 0.968 | locus YKL160W, strain elf1, stronger effect = lower value 0.981 | locus YKR026C, strain gcn3, stronger effect = lower value 0.944 | locus YKR091W, strain srl3, stronger effect = lower value 0.962 | locus YLL001W, strain dnm1, stronger effect = lower value 0.948 | locus YLL026W, stronger effect = lower value 0.97 | locus YLL041C, strain sdh2, stronger effect = lower value 0.977 | locus YLR027C, strain aat2, stronger effect = lower value 0.945 | locus YLR221C, strain rsa3, stronger effect = lower value 0.977 | locus YLR258W, strain gsy2, stronger effect = lower value 0.966 | locus YLR262C, strain YPT6 (second series), stronger effect = lower value 0.977 | locus YLR320W, strain mms22, stronger effect = lower value 0.962 | locus YLR342W, strain FKS1, stronger effect = lower value 0.958 | locus YLR357W, strain rsc2, stronger effect = lower value 0.939 | locus YLR370C, strain arc18, stronger effect = lower value 0.932 | locus YLR384C, strain iki3, stronger effect = lower value 0.957 | locus YML120C, strain ndi1, stronger effect = lower value 0.954 | locus YMR058W, strain fet3, stronger effect = lower value 0.967 | locus YMR125W, strain sto1, stronger effect = lower value 0.935 | locus YMR129W, stronger effect = lower value 0.969 | locus YMR205C, strain PFK2, stronger effect = lower value 0.932 | locus YMR231W, strain pep5, stronger effect = lower value 1 | locus YNL071W, strain lat1, stronger effect = lower value 0.972 | locus YNL209W, strain ssb2, stronger effect = lower value 0.965 | locus YNL248C, strain rpa49, stronger effect = lower value 0.996 | locus YNL322C, strain KRE1 (second series), stronger effect = lower value 0.95 | locus YNR049C, strain mso1, stronger effect = lower value 0.954 | locus YOR001W, strain rrp6, stronger effect = lower value 0.979 | locus YOR070C, strain gyp1, stronger effect = lower value 0.973 | locus YOR080W, strain dia2, stronger effect = lower value 0.965 | locus YOR083W, strain WHI5, stronger effect = lower value 0.988 | locus YOR106W, strain vam3, stronger effect = lower value 0.964 | locus YOR265W, strain rbl2, stronger effect = lower value 0.976 | locus YOR270C, strain vph1, stronger effect = lower value 0.894 | locus YOR290C, strain snf2, stronger effect = lower value 0.939 | locus YPL051W, strain arl3, stronger effect = lower value 0.982 | locus YPL078C, strain atp4, stronger effect = lower value 0.969 | locus YPL106C, strain sse1, stronger effect = lower value 0.927 | locus YPL240C, strain hsp82, stronger effect = lower value 0.985
